About 840 (25%) of roughly 3,400 compounds were called active. Inconclusive results (about 11%) are left out. Not all results are given here. Potency and affinity values are given separately. Values without a mark were called inactive.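 Rule for the calls: active = fitted half-maximal concentration of signal decrease at or below twice the sample's top tested concentration; inconclusive = flat curve between -70 and -30 percent, or poor fit; inactive = flat within 30 percent, signal rise, or potency above limit.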
Test: inhibitors of Toxoplasma growth in IFN-γ-primed HeLa – cell-based, ME49Luc, luciferase, 72 h, dose response (AID 1259418)
Settings: T. gondii ME49Luc in IFN-y HeLa, hits give low values, -100% = high-dose IFN-γ control wells; at 19.5 µM unless noted
`CCCCNC(=O)CCC1N=C2c3ccccc3N=C(SCc3ccccc3F)N2C1=O` (stereo not drawn) gave a max activity of -6.88% [at 2.6 µM].
In the case of `COc1ccccc1CNC(=O)CCC1N=C2c3ccccc3N=C(SCc3ccc(Cl)cc3)N2C1=O` (stereo not drawn), the max activity is reported as 16% [at 2.6 µM].
`CCCCNC(=O)CCC1N=C2c3ccccc3N=C(SCc3cc(=O)n4ccccc4n3)N2C1=O` (stereo not drawn) gave a max activity of 21.9% [at 0.68 µM].
`CCCCNC(=O)CC1N=C2c3ccccc3N=C(SCc3ccccc3Cl)N2C1=O` (stereo not drawn) showed a max activity of -10.2%.
In the case of `CCCCNC(=O)CCC1N=C2c3ccccc3N=C(SCC#N)N2C1=O` (stereo not drawn), the max activity is reported as 51.3%.
In the case of `CCCCNC(=O)CCC1N=C2c3ccccc3N=C(SCC(=O)OCC)N2C1=O` (stereo not drawn), the max activity is reported as -17.8% [at 2.6 µM].
With `CCc1ccc(-c2noc(-c3nnn(Cc4nc(-c5ccc(C)cc5)oc4C)c3C)n2)cc1` the max activity was 8.04% [at 0.68 µM].
`COc1ccc(OC)c(S(=O)(=O)Nc2ccc(-c3nc(-c4ccc(C)c(C)c4)co3)cc2)c1` gave a max activity of 20.8% [at 1.35 µM].
Work on `Cc1ccc(-c2nc(Cn3nnc(-c4nc(-c5ccc(C)c(C)c5)no4)c3C)c(C)o2)cc1` yielded a max activity of -11% [at 2.6 µM].
Work on `Cc1ccc(NC(=O)N2CCN(Cc3nc(-c4ccccc4C)oc3C)CC2)cc1Cl` yielded a max activity of 14% [at 1.35 µM].
Compound `O=C(NCCc1csc(-c2ccccc2)n1)[C@H]1CCCN1C(=O)c1ccc(F)c(F)c1` has a max activity of 13.1% [at 0.16 µM].
In the case of `CCc1ccc(NC(=O)N2CCc3nc(-c4ccc(OC)c(OC)c4)sc3C2)cc1`, the max activity is reported as 7.81% [at 0.16 µM].
`O=C1CCc2cc(NC(=O)c3cccnc3)ccc2N1` showed a max activity of 9.01% [at 1.35 µM].
Compound `Cc1ccc(-c2coc(-c3ccc(NC(=O)c4c(F)cccc4F)cc3)n2)cc1` has a max activity of 20.4% [at 5 µM].
Compound `Cc1ccc(-c2nc3c(s2)CN(S(=O)(=O)c2ccc(F)cc2)CC3)cc1` has a max activity of 8.68% [at 10 µM].
With `CCc1nc(OCC(=O)Nc2ccc(C(C)C)cc2)c2ccccc2n1` the max activity was 25.6% [at 10 µM].
Compound `COc1ccc(-c2nc(Nc3ccccc3Cl)c3ccccc3n2)cc1` has a max activity of -9.71% [at 0.35 µM].
In the case of `COc1cccc(CNC(=O)Nc2ccc(-c3nc(-c4ccccc4)co3)cc2)c1`, the max activity is reported as 78.4%.
Work on `Cc1cccc(-c2nc(Cn3nnc(-c4nc(-c5ccccc5Br)no4)c3C)c(C)o2)c1` yielded a max activity of 9.01% [at 2.6 µM].
Compound `CCCCNC(=O)CCC1N=C2c3ccccc3N=C(SCc3ccc(C)cc3)N2C1=O` (stereo not drawn) has a max activity of 25.3% [at 2.6 µM].
Work on `CN(C)c1cccc(C(=O)N2CCC3(CC2)Nc2ccc(Cl)cc2-n2cccc23)c1` yielded a max activity of -25.9% [at 10 µM].
For `Cc1nc(OCC(=O)Nc2cc(Cl)ccc2Cl)c2ccccc2n1`, the max activity was 20.7% [at 0.68 µM].
For `CCCc1ccc(S(=O)(=O)Nc2ccc(-c3nc(-c4ccc(C)cc4C)co3)cc2)cc1`, the max activity was -16.7% [at 0.16 µM].
With `Cc1ccc(-c2coc(-c3ccc(NS(=O)(=O)c4ccc(C(C)C)cc4)cc3)n2)c(C)c1` the max activity was -13.7%.
Compound `Cc1ccc(-c2coc(-c3ccc(NS(=O)(=O)c4ccc(N5CCCC5=O)cc4)cc3)n2)c(C)c1` has a max activity of -11% [at 0.68 µM].
With `COc1ccc(S(=O)(=O)Nc2ccc(-c3nc(-c4ccc(C)cc4C)co3)cc2)cc1` the max activity was 26.2% [at 5 µM].
Work on `Cc1ccc(S(=O)(=O)Nc2ccc(-c3nc(-c4ccc(C)cc4C)co3)cc2)cc1` yielded a max activity of 12.9% [at 0.16 µM].
In the case of `Cc1ccc(-c2coc(-c3ccc(NS(=O)(=O)c4cccc(Cl)c4C)cc3)n2)c(C)c1`, the max activity is reported as 16.4% [at 2.6 µM].
In the case of `Cc1ccc(-c2coc(-c3ccc(NS(=O)(=O)c4cccc(Cl)c4)cc3)n2)c(C)c1`, the max activity is reported as -22.9%.
`Cc1ccc(-c2coc(-c3ccc(NS(=O)(=O)c4ccc(C(C)(C)C)cc4)cc3)n2)c(C)c1` showed a max activity of -14.9%.
`Cc1nc(OCC(=O)Nc2ccccc2Br)c2ccccc2n1` gave a max activity of 28.1% [at 0.16 µM].
For `Cc1ccc(C)c(-c2nc(CN3CCc4c(sc5c4CCCC5)C3c3ccccc3)c(C)o2)c1` (stereo not drawn), the max activity was 15.8%.
With `COc1ccccc1-c1nc(Cn2nnc(-c3nc(-c4ccc5c(c4)OCO5)no3)c2C)c(C)o1` the max activity was 8.21% [at 0.35 µM].
`O=C(Nc1ccc(-c2nc(-c3ccccc3)co2)cc1)Nc1cccc(Cl)c1` showed a max activity of 19.9% [at 0.16 µM].
With `O=C(c1cccnc1)N1CCC2(CC1)Nc1ccc(Cl)cc1-n1cccc12` the max activity was -27.3% [at 0.16 µM].
With `CCOc1ccc(N2CC(NC(=O)C(=O)c3c[nH]c4ccccc34)CC2=O)cc1` (stereo not drawn) the max activity was 10.2% [at 10 µM].
With `O=C(NC1CC(=O)N(c2ccc(Cl)cc2)C1)C(=O)c1c[nH]c2ccccc12` (stereo not drawn) the max activity was 22.9% [at 2.6 µM].
Work on `O=C(Nc1ccc(-c2nc(-c3ccccc3)co2)cc1)Nc1ccc(Br)cc1F` yielded a max activity of 58.9% [at 10 µM].
`Cc1oc(-c2ccccc2)nc1Cn1nc2n(Cc3ccc(F)cc3)c(=O)c3nn(C)cc3n2c1=O` showed a max activity of 15.8%.
`Cc1ccc(Cn2c(=O)c3nn(C)cc3n3c(=O)n(Cc4nc(-c5ccc(C)cc5)oc4C)nc23)cc1` gave a max activity of 11.5% [at 2.6 µM].
With `Cc1cccc(NC(=O)Nc2ccc(-c3nc(-c4ccccc4)co3)cc2)c1` the max activity was 16.2% [at 0.16 µM].
With `CN1C(=O)CCc2cc(NC(=O)CC3CCCCC3)ccc21` the max activity was 8.53%.
Work on `CN1C(=O)c2cc(NC(=O)c3cccc(F)c3)ccc2OC[C@@H]2O[C@@H](CC(=O)NCC3CCCCC3)CC[C@@H]21` yielded a max activity of -24.1%.
Work on `COc1ccc(-c2nc(Nc3cccc(Cl)c3)c3ccccc3n2)cc1` yielded a max activity of 22.1% [at 0.35 µM].
With `CCN(CC)C(=O)C1Cn2ccnc2C2(CCN(CC(C)C)CC2)O1` (stereo not drawn) the max activity was 37.9%.
`O=C(NCCc1csc(-c2ccccc2)n1)C1CCN(C(=O)Cc2cccs2)CC1` showed a max activity of 5.42% [at 0.35 µM].
With `Cn1nnc2c(NCCSc3c[nH]c4ccccc34)ncnc21` the max activity was 5.75% [at 0.16 µM].
Compound `CN1C(=O)CCc2cc(NC(=O)C3CCCC3)ccc21` has a max activity of 11.7%.
With `O=C1CCc2cc(NC(=O)C3CC3)ccc2N1` the max activity was -5.5% [at 5 µM].
In the case of `CC(C)N1CCC(c2ccnc3c(C(=O)N4CCCN(C)CC4)ncn23)CC1`, the max activity is reported as 39%.
`Cc1ccc(S(=O)(=O)N2CCC3(CC2)NCCN=C3NCc2ccc(F)c(Cl)c2)c(C)c1` showed a max activity of 14% [at 5 µM].
Work on `Cc1ccc(S(=O)(=O)N2CCC3(CC2)NCCN=C3NCc2cccc(F)c2)cc1C` yielded a max activity of 6.41% [at 5 µM].
For `COc1ccccc1CCC(=O)N1CCC[C@@H]1C(=O)NCCc1csc(-c2ccccc2)n1`, the max activity was -10.5%.
With `Cc1nc(N2CCCC2)nc2c1CCN(S(=O)(=O)c1ccccc1)CC2` the max activity was 10.7% [at 10 µM].
`Cc1ccc(S(=O)(=O)N2CCC3(CC2)NCCN=C3NCc2ccc(F)cc2)cc1C` gave a max activity of 30.3% [at 5 µM].
In the case of `CCC1CCCCN1S(=O)(=O)c1cc(-c2nc(C)c(C)s2)sc1C` (stereo not drawn), the max activity is reported as 7.15% [at 0.68 µM].
For `Cc1nc(CCNC(=O)[C@H]2CCCN2S(=O)(=O)c2cnn(C(F)F)c2C)cs1`, the max activity was 13.7% [at 10 µM].
In the case of `Cc1ccc2c(c1C)-n1cccc1C1(CCN(C(=O)c3cccnc3)CC1)N2`, the max activity is reported as 5.96% [at 0.68 µM].
Work on `COc1ccccc1C#Cc1ccc([C@H]2[C@@H](CO)N3CCCCN(C(=O)C4CCC4)C[C@H]23)cc1` yielded a max activity of -7.46% [at 0.08 µM].
With `COc1ccccc1C#Cc1ccc([C@@H]2[C@H](CO)N3CCCCN(C(=O)C4CCC4)C[C@@H]23)cc1` the max activity was 14.6% [at 5 µM].
Compound `Cc1cccc(-c2nc(Cn3nnc(-c4nc(-c5ccc6c(c5)OCO6)no4)c3C)c(C)o2)c1` has a max activity of -10.5% [at 0.16 µM].
Work on `Cc1ccc(CNc2nc(-c3ccc(Cl)cc3)nc3ccccc23)o1` yielded a max activity of 42.3%.
`Cc1ccc(NC(=O)Nc2ccc(-c3nc(-c4cc(C)ccc4C)co3)cc2)cc1` showed a max activity of 5.44% [at 2.6 µM].
`COc1cccc(CNC(=O)Nc2ccc(-c3nc(-c4ccc(C)cc4C)co3)cc2)c1` gave a max activity of 20.1%.
Work on `COc1ccccc1CN1CCc2nc(SCc3nc(-c4ccc(C)cc4)oc3C)[nH]c(=O)c2C1` yielded a max activity of 34.1%.
`CC1CCN(c2nc(-c3ccc(Cl)cc3)nc3ccccc23)CC1` gave a max activity of 5% [at 10 µM].
`Clc1ccc(-c2nc(N3CCC(Cc4ccccc4)CC3)c3ccccc3n2)cc1` showed a max activity of 11.8%.
For `Clc1ccc(-c2nc(N3CCN(C4CCCCC4)CC3)c3ccccc3n2)cc1`, the max activity was 19% [at 0.16 µM].
In the case of `COc1ccc(-c2nc(N3CCC(c4ccccc4)C3)c3ccccc3n2)cc1` (stereo not drawn), the max activity is reported as -14.1% [at 2.6 µM].
`O=C(c1ccc(F)cc1)N1c2ccccc2Sc2ccc(C(F)(F)F)cc21` gave a max activity of -23.5% [at 0.08 µM].
In the case of `Cc1ccc(-c2cc(C(=O)Nc3ccc4c(c3)CCC(=O)N4)c3ccccc3n2)cc1C`, the max activity is reported as 6.1% [at 1.35 µM].
`CCc1onc(C)c1C1CCCN1Cc1cn(CC(=O)OC)c2ccc(OC)cc12` (stereo not drawn) showed a max activity of 13.3% [at 5 µM].
For `COc1ccc(-c2nc3c(s2)CN(C(=O)Nc2ccc(C)cc2Cl)CC3)cc1`, the max activity was 78.4%.

Reference: PubChem BioAssay AID1259418 (Broad Institute, 2018)
